The values below come from PubChem BioAssay (NCI).

SMILES strings stand for the structures. About 83,000 compounds went through this panel and 20% of them were active in at least one assay; those are over-represented in the sample as a whole.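 Percent growth is the endpoint: 0 to 100 indicates growth inhibition (40 means 60% inhibition), 0 means no net growth, and negative values indicate cell death.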 A number with no mark means an inactive call. Active and inactive are the calls of the source.

The subject of the experiment is NCI/ADR-RES ovarian. Description: NCI-60 one-dose screen, 48 h (100 = growth as untreated, 0 = no growth, -100 = all killed). As to conditions: 10 µM unless noted. As to the method:
Growth inhibition of the NCI/ADR-RES human […] tumor cell line is measured as a screen for anti-cancer activity. Cells are grown in 96 well plates and exposed to the test compound for 48 hours. Compounds are tested at a single concentration, which is 10^-5 M for most compounds. The reported endpoint is percent growth (GI% or GIPRCNT), where numbers from 0 - 100% represent growth inhibition, and numbers from -100% - 0 represent cell death. For example, a value of 40 represents 60% growth inhibition. A value of 0 means no net growth occurred over the course of the experiment. A value of -40 indicates 40% of cells at the beginning of the experiment died by the end of the experiment. A value of -100 means all cells are dead at the end of the experiment.
NCI-60 Human Tumor Cell Lines Screen was performed using the standard one-dose NCI protocol, which is described in more detail at https://dtp.cancer.gov/discovery_development/nci-60/default.htm.
Compounds with GIPRCNT values below 10 were considered active. Activity score was based on GIPRCNT using the following formula: […]
Score is 0 for GIPRCNT values of 100 or above, 50 for GIPRCNT values of 0, and 100 for GIPRCNT values of -100.
`CC1(c2ccccc2Cl)NC(=O)NC1=O` (stereo not given): the growth was 96.9%.
In the case of `COc1ccc(Nc2nc(SCC(C)C)nc(-c3ccc(F)cc3)c2C#N)cc1`, the growth is 40.3%.
On to `NC[C@@H]1CCN(c2cc3c(cc2F)c(=O)n(N)c(=O)n3Cc2ccc(-c3ccccc3)cc2)C1`, for which the growth is 95.5%.
With `CCOC(=O)C1CCN(S(=O)(=O)/N=C2/NC(=O)NC2=C(Cl)Cl)CC1`, the growth is 68.6%.
As for `COc1ccc(C(=O)c2cc(OC)c(OC)c(OC)c2)cc1OC(=O)C(Cl)(Cl)Cl`, the growth was 9.28% (active).
For `Cn1c2c(c3ccc(-c4ccn[nH]4)cc3c1=O)C(=O)c1ccccc1-2`, the growth was 53.2%.
For `O=C1NC(c2ccc(F)cc2)N=C2C(c3ccccc3)=NOC12` (stereo not given), the growth is 112%.
Take `Nc1c(C(=O)Nc2cccc3ccccc23)sc2nc3c(cc12)CCCCC3`: the growth was 20.3%.
With `c1ccc(-c2cn3ccnc3c(-c3ccc4c(c3)ncn4C3CCCCC3)n2)cc1`, the growth was 100%.
As for `O=C(/C(=C/c1ccc([N+](=O)[O-])cc1)SCc1ccc(F)cc1)c1ccc(Cl)cc1`, the growth was 53%.
In the case of `Cc1nnc(/N=C2\NC(=O)/C(=C/c3ccsc3)S2)s1` it was 94.8%; in that of `O=C(CCc1nnc2sc(OCc3ccccc3)nn12)c1nc2ccc([N+](=O)[O-])cc2[nH]1`, 99%.
As for `Cn1cc(-c2ccc3c(c2)ncn3-c2ccc(CC(=O)Nc3cc(C(C)(C)C)on3)cc2)cn1`, the growth is 38.7%.
Regarding `Nc1ccc(C2=NN(C(=O)c3cc(-c4ccc(Cl)cc4)nc4ccccc34)C(c3ccc(Cl)cc3)C2)cc1` (stereo not given), the growth is 12.4%.
Turning to `COc1cc(C2=NN(c3ccccc3)C(c3cccc(Nc4ccnc5cc(C(F)(F)F)ccc45)c3)C2)cc(OC)c1OC` (stereo not given), the growth is 80.9%.
Regarding `Cc1cc(C)c2nc(Nc3nc(C)c(C)c(=O)[nH]3)nc(C)c2c1`, the growth was 40.8%.
As to `O=C(N/N=C/C[C@@H]1[C@@H](/C=C/[C@@H](O)COc2cccc(Cl)c2)[C@H](O)C[C@@H]1O)c1ccncc1`, the growth is 102%.
For `Cc1cc(C)c(NC(=O)c2sc3nc4c(cc3c2N)CCCCCC4)c(C)c1`, the growth is 48.1%.
In the case of `C=C1C(=O)O[C@H]2[C@H]1CC/C(COC(=O)/C=C/c1cccnc1)=C\CC[C@@]1(C)O[C@@H]21` it was 54.5%; in that of `N#Cc1ccc(C2C3=C(CCCC3=O)OC3=C2C(=O)c2ccccc2C3=O)cc1` (stereo not given), 6.19% (active).
For the compound `COc1cc([C@H](C)c2ccc3ccccc3c2)cc(OC)c1OC`, the growth was 17.9%.
In the case of `COc1cc(NC(=O)Nc2cnc(Nc3ccc(N4CCOCC4)cc3)nc2Oc2ccc(F)cc2)cc(OC)c1` it was 95.4%; in that of `COc1cc2c(cc1OC)C(Sc1ccc(Cl)cc1)c1c(nc(N)c(C#N)c1N)O2` (stereo not given), 1.5% (active).
`C#C[C@@]1(O)[C@@H](CO)O[C@@H](n2ccc3c(N)ncnc32)[C@@H]1O`: the growth is -9.78% (active).
Consider `O=C1c2ccccc2C(=O)c2c1oc1c2c(=O)[nH]c2ccccc21`, for which the growth is 40.8%.
With `CNCc1cccc2c1OCCOCCOCCN(CCN1CCOCC1)S(=O)(=O)c1ccc(cc1)-c1cnc(N)c(n1)C(=O)N2`, the growth is 108%.
As to `CCOc1ccccc1C(=O)/C=C/c1cc2ccccc2[nH]c1=O`, the growth was -4.24% (active).
For `CCOC(=O)c1c(C)nc2c(c1N)/C(=C/c1ccc[nH]1)C(=O)N2Cc1ccc(C(F)(F)F)cc1`, the growth is 49.7%.
Under `Clc1ccc2c(NCCCNC3CCCCC3)ccnc2c1` stands 109%; under `c1ccc(-c2n(Cc3ccc4ccccc4n3)cc[n+]2Cc2ccc3ccccc3c2)cc1`, 96%.
In the case of `CCOC(=O)c1sc(/N=C2\NC(=O)/C(=C/c3ccc(N4CCN(C)CC4)cc3)S2)nc1C`, the growth was 98.1%.
As for `COc1cc(NCC(=O)Nc2cc(Nc3cccc(C(F)(F)F)c3)ncn2)c(Cl)c(OC)c1Cl`, the growth was 96.3%.
For `CSc1cccc(NC(=O)Nc2nc3c(C)cccc3s2)c1`, the growth is 91.5%.
On to `Cc1nccc2c3ccc(OCc4cn(-c5ccccc5)nn4)cc3n(CCCc3ccccc3)c12`, for which the growth was 70.4%.
For `COc1ccc(C2N(c3cc(OC)c(OC)c(OC)c3)C(=O)C2(F)F)cc1F` (stereo not given), the growth was 32.9%.
For `COc1ccc(-n2cc(-c3ccc(Cl)c(Cl)c3)[nH]c2=O)cc1OC`, the growth is 105%.
For `O=[N+]([O-])c1ccc(Oc2ccc(-c3ccccc3)cc2)cc1`, the growth was 91.8%.
Under `COc1ccc(Nc2cc(NC(=O)CNc3cc(OC)c(Cl)c(OC)c3Cl)ncn2)cc1` stands 84.8%; under `O=C1CS/C(=N/c2nnc(-c3ccc(O)cc3)s2)N1`, 99.3%.
In the case of `CN1CC=C(c2cc(NC(=O)Nc3ccc(Oc4ccnc(NC(=O)C5CC5)c4)c(F)c3)cc(C(F)(F)F)c2)CC1` it was 44.7%.
